These results are taken from PubChem BioAssay (NCI).

The panel holds about 83,000 compounds, 20% with a hit somewhere; the sample as a whole holds those more often.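 The test compound was applied at a single concentration to cells in 96-well plates for 48 hours, and percent growth was recorded.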 A number with no mark means an inactive call. Active and inactive are the calls of the source. The calls were made as follows: active = growth percent below 10; inactive = the rest.

Among the test systems are DU-145 prostate; K-562 leukemia; MALME-3M melanoma; MDA-MB-231 breast; RXF 393 renal; SF-268 CNS; SF-295 CNS; SF-539 CNS; UACC-257 melanoma; HCT-15 colon; HT29 colon; SNB-75 CNS; SNB-19 CNS; U251 CNS; SK-MEL-5 melanoma; UACC-62 melanoma; LOX IMVI melanoma; SK-MEL-28 melanoma; M14 melanoma; PC-3 prostate.
What all share (test): NCI-60 one-dose screen, 48 h (100 = growth as untreated, 0 = no growth, -100 = all killed)
Holding throughout (conditions): 10 µM unless noted

With `CN(C)S(=O)(=O)n1cnc([C@@H]2[C@@H]3C(=O)OC[C@@H]3C[C@]23N=CN(Cc2ccccc2)C3=O)c1`, the growth in the assay with DU-145 prostate was 111%; in the assay on K-562 leukemia it was 116%; in the assay on MALME-3M melanoma, 110%; in the assay on MDA-MB-231 breast, 112%; with RXF 393 renal, 126%; with SF-268 CNS it was 95.6%. Further, the growth with SF-295 CNS is 105%; with SF-539 CNS, 98.5%; in the assay on UACC-257 melanoma, 116%; with HCT-15 colon, 98.4%; with HT29 colon, 89.7%; in the assay with SNB-75 CNS it was 67.5%. Also, the growth in the assay with SNB-19 CNS was 98.2%; in the assay on U251 CNS it was 107%; in the assay with SK-MEL-5 melanoma, 102%; in the assay with UACC-62 melanoma, 106%; in the assay on LOX IMVI melanoma, 101%; in the assay on SK-MEL-28 melanoma it was 108%.

On to `Cn1ncc2c(Nc3ccc(Br)cc3)nc(Nc3ccc(Br)cc3)nc21`, for which the growth in the assay on DU-145 prostate was 68.3%; in the assay on K-562 leukemia, 11.4%; in the assay on MALME-3M melanoma it was 55.4%; with MDA-MB-231 breast, 17.7%; in the assay with RXF 393 renal, 64.1%; with SF-268 CNS it was 57.6%. The growth in the assay on SF-295 CNS is 40.2%; with SF-539 CNS, 64.9%; in the assay on UACC-257 melanoma, 82.6%; with HCT-15 colon, 22.4%; with HT29 colon, 33.4%; in the assay on SNB-75 CNS, 66.9%. Besides, the growth in the assay with SNB-19 CNS is 71.4%; in the assay on U251 CNS, 33.4%; in the assay on SK-MEL-5 melanoma, 47.6%; in the assay on UACC-62 melanoma, 56.1%; in the assay on LOX IMVI melanoma it was -5.28% (active); in the assay with SK-MEL-28 melanoma, 50.1%.

`Cc1ccc(O)c(C(=O)c2ccccc2Cl)c1`: the growth in the assay on DU-145 prostate was 126%; in the assay on K-562 leukemia, 91.4%; with MALME-3M melanoma, 106%; with MDA-MB-231 breast it was 109%; with RXF 393 renal, 104%; in the assay with SF-268 CNS, 104%. Also, the growth with SF-295 CNS is 94.6%; with SF-539 CNS, 96%; in the assay with UACC-257 melanoma, 108%; in the assay on HCT-15 colon it was 99.5%; in the assay with HT29 colon, 108%; in the assay with SNB-75 CNS, 79.3%. Also, the growth is 109% in the assay on SNB-19 CNS; 98.5% in the assay on U251 CNS; 97.6% in the assay with SK-MEL-5 melanoma; 101% in the assay on UACC-62 melanoma; 101% in the assay with LOX IMVI melanoma; 105% with SK-MEL-28 melanoma.

`O=C1Nc2ccccc2SC1C1SC(=S)N(Cc2ccccc2)C1=O` (stereo unspecified): the growth with DU-145 prostate was -34.7% (active); in the assay with K-562 leukemia it was 4.45% (active); in the assay with MALME-3M melanoma, 53.7%; in the assay on MDA-MB-231 breast, 94.8%; in the assay with SF-268 CNS it was 37.7%; in the assay with SF-295 CNS, 63.2%. The growth in the assay on SF-539 CNS was 90.7%; with UACC-257 melanoma, 88.3%; with M14 melanoma, 94.5%; in the assay with HCT-15 colon, 103%; with HT29 colon, 12.9%; in the assay with SNB-75 CNS, 51.4%. In addition, the growth in the assay with SNB-19 CNS was 107%; in the assay on U251 CNS it was 98.3%; in the assay with PC-3 prostate, 88.4%; with SK-MEL-5 melanoma, 95.9%; with UACC-62 melanoma it was 98.5%; with LOX IMVI melanoma, 86.2%. The growth with SK-MEL-28 melanoma was 58.8%.

Turning to `O=C1CSC(c2ccc(O)cc2)N1c1nnc(Cn2cnnc2)o1` (stereo unspecified), the growth in the assay on DU-145 prostate was 93.3%; in the assay on K-562 leukemia it was 45.3%; in the assay on MALME-3M melanoma, 54.1%; with MDA-MB-231 breast, 94.8%; with SF-268 CNS it was 70.3%; in the assay on SF-295 CNS it was 38.6%. Besides, the growth in the assay on SF-539 CNS was 97.6%; in the assay with UACC-257 melanoma, 96.9%; in the assay with M14 melanoma it was 94.6%; in the assay with HCT-15 colon, 110%; with HT29 colon, 55.8%; with SNB-75 CNS, 53.8%. The growth in the assay on SNB-19 CNS is 97.9%; in the assay with U251 CNS, 110%; in the assay on PC-3 prostate, 88.7%; in the assay with SK-MEL-5 melanoma, 105%; in the assay with UACC-62 melanoma, 97.2%; in the assay on LOX IMVI melanoma it was 99.9%. Moreover, in the assay on SK-MEL-28 melanoma, the growth is 77.9%.

Turning to `CC12CC(C#N)CCC1O2` (stereo unspecified), the growth was 127% in the assay on DU-145 prostate; 101% in the assay with K-562 leukemia; 128% with MALME-3M melanoma; 104% in the assay with MDA-MB-231 breast; 119% in the assay on RXF 393 renal; 110% in the assay on SF-268 CNS. The growth in the assay on SF-539 CNS was 96.6%; in the assay on UACC-257 melanoma, 98.3%; in the assay on M14 melanoma, 107%; in the assay with HCT-15 colon, 118%; with HT29 colon, 109%; with SNB-75 CNS it was 100%. Besides, the growth is 111% in the assay with SNB-19 CNS; 103% in the assay on U251 CNS; 101% with PC-3 prostate; 111% with SK-MEL-5 melanoma; 109% with UACC-62 melanoma; 108% in the assay with LOX IMVI melanoma. The growth in the assay on SK-MEL-28 melanoma is 109%.
